Screening results from PubChem.
In the library only some 3% were active in any assay of this set; here they are far more common.
LDHA block: inhibitors of human lactate dehydrogenase A; actives 0.15% (n = 480,000); activity change, % (values are at about 110 or 230 µM); P00338; AID 1347041; purified LDHA, NADH/diaphorase-resazurin fluorescence; active compounds read low; in the data active = activity change below about -30%; inconclusive = mostly about -25% to -30%;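 also: plate controls were DMSO wells for no effect and wells without enzyme for full effect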
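Enzyme activity of human lactate dehydrogenase 5 (2 nM; 0.06 mM NADH, 0.2 mM pyruvate, 5 min, RT) is measured via a resazurin/diaphorase fluorescence readout of residual NADH.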
BCR signal inh: chronic active BCR signaling inhibition | ABC-DLBCL IkBa-CBG/CBR reporter, luminescence ratio, 4 h | Potency, µM (top dose mostly 46.1 µM), for the others: top-dose activity change, negative = inhibition, actives largely listed as inhibitors | actives 0.05% (n = 340,000) | AID 493014; active = well fitted inhibition curve with a large enough effect in the signal ratio, with a control signal flat, not every such curve was filed as active; inconclusive = small, poorly fitted or top-dose-only effect, or effect the other way, or a change in a side signal; the % refers to the signal ratio;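 also: potency is read from the fitted curve at half-maximal effect; plate controls were basal doxycycline-induced cells for no effect and cells given 10 µM MG132 for full effect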
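Compounds up to 46 uM were incubated four hours with TMD8 cells whose green CBG68 luciferase is fused to IkappaBalpha; red CBR luminescence normalised the signal, and concentration-effect curves were fitted to fusion, red and ratio data.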
12-LOX inh: blocks human arachidonate 12S-lipoxygenase | purified 12hLO, xylenol orange hydroperoxide absorbance | actives 1.1% (n = 580,000) | Potency, µM (doses to about 108 µM), inactives show top-dose activity change, negative = inhibition, hits mostly inhibitors; active = well fitted inhibition curve with a large enough effect; inconclusive = small, poorly fitted or top-dose-only effect, or another doubt; inactive = no such curve, though single readings can be large or run the other way; also: potency is read from the fitted curve at half-maximal effect; % is scaled to controls: 0 for no effect and ±100 for the full control effect
Target sequence (P18054 whole entry, looked up): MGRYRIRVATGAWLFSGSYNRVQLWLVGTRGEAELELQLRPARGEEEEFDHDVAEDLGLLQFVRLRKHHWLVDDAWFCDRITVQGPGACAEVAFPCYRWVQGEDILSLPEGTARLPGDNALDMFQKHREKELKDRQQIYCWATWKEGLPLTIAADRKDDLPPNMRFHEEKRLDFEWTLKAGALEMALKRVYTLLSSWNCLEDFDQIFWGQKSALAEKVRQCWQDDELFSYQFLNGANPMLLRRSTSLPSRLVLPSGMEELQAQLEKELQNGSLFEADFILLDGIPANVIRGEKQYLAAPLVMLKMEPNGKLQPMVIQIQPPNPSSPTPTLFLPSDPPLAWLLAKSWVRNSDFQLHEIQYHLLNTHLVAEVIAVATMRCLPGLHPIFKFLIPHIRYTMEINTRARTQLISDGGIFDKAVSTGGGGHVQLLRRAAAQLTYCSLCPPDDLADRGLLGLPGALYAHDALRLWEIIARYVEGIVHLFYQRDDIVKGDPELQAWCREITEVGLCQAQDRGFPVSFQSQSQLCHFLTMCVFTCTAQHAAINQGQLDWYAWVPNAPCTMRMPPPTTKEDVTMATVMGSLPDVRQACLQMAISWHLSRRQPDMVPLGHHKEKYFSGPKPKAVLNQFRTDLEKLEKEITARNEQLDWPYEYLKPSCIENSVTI
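Hydroperoxide product was detected by ferrous iron/xylenol orange as the 573 to 405 nm absorbance ratio. Arachidonic acid at 40 uM (final) was turned over for 30 min at room temperature by 150 nM human 12hLO, pH 7.0 Hepes buffer, after 15 min compound preincubation.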
KCNH2 WT inh: KCNH2 (human, wildtype) channel inhibition. U2OS, BacMam KCNH2, thallium flux FluxOr; active compounds read low. actives 0.37% (n = 340,000). AID 720551. Q12809. activity change, % at 1.84 µM;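 active = maximum activity change below -70%; inconclusive = maximum activity change between -70% and -50%; inactive = maximum activity change above -50%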; also: % is scaled to controls: 0 for no effect and ±100 for the full control effect
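U2OS cells transduced with wild-type KCNH2 virus are loaded with FluxOr dye for 45 min, and thallium flux is measured in kinetic reads before and after stimulation buffer. Rate constants are normalized to DMSO controls.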
ClpP mod: qHTS Assay for Activators of ClpP | ATP-dependent Clp protease proteolytic subunit (Bacillus subtilis (strain 168)), P80244 | purified B. subtilis ClpP, FRET peptide cleavage, 20 min | Potency, µM (doses to about 57.5 µM), inactives show at the highest dose activity change, negative = active | actives 1.9% (n = 340,000); active = well fitted falling curve with a large enough effect; inconclusive = small, poorly fitted or top-dose-only effect; inactive = no such curve, though single readings can be large or run the other way; also: potency is read from the fitted curve at half-maximal effect; the source files actives as falling curves though it sought activators and does not explain the sign; nearly all actives have a fitted effect of over 65% in size
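FRET quenching reversal measured ClpP activation: 10 microg/mL B. subtilis ClpP at pH 8 with the FRET-FV decapeptide, read at 430 nm after 320 nm excitation. The 20-min minus 0-min signal was scaled between DMSO/no-enzyme wells and ADEP (5.8 microM final).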
KCNH2 3.1 block: inhibitors of human KCNH2 3.1 potassium channel isoform | activity change, % (tested at about 1.8 µM) | U2OS KCNH2 3.1, thallium flux FluxOr; active compounds read low | AID 720553 | actives 0.95% (n = 340,000);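 active = maximum activity change below -70%; inconclusive = maximum activity change from -70% to -50%; inactive = maximum activity change above -50%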;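 also: thallium influx rate constant from kinetic fluorescence after stimulation buffer; % is scaled to controls: 0 for no effect and ±100 for the full control effect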
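U2OS cells transduced with KCNH2 3.1 mutant virus (1.77 x 10^8 /mL, 4 h), plated overnight at 37 C, loaded 45 min with FluxOr dye plus Red40 quencher. Thallium flux rate constant from kinetic reads after stimulation buffer, normalised to controls.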
The depositor's hits bear a star; ? = inconclusive; . = not tested or not shown; [ ] = dose if it differs, or a comment.

SMILES	LDHA block	BCR signal inh	12-LOX inh	KCNH2 WT inh	ClpP mod	KCNH2 3.1 block
OCCNc1ncnc2c1c(-c1ccccc1)c(-c1ccccc1)n2Cc1ccco1	6	?	?	-3	28µM*	3
C[C@@H]1CN(C(=O)c2cc(N3CCOCC3)cc3c2OCCN3C)C[C@H](C)O1	.	.	7%[176 µM]	.	.	.
COC(=O)c1c(O)cc(C(C)(C)C)n(-c2ccc(F)cc2)c1=O	2	0%	-7%	-116*	-2%	-216*
CCOc1ccc(N2C(=O)CS(=O)(=O)C23C(=O)N(Cc2cccc(C)c2)c2ccccc23)cc1 (stereo not drawn)	3	.	4%	.	.	.
O=c1oc(-c2ccc(O)c(O)c2)cc2cccc(O)c12	11	?	4.5µM*	3	?	3
COC(=O)C1=C(C)NC(=O)CC1C(=O)Nc1ccc(Cl)cc1 (stereo not drawn)	-65*	.	?	.	.	.
S=c1[nH]c(-c2ccccc2)cs1	5	1%	2µM*	-19	.	-2
c1cc(C2CCCCC2)ccc1Oc1nc(N2CCOCC2)nc(N2CCOCC2)n1	-3	0%	3%	3	-4%	-71*
CCOC(=O)Cn1c(-c2ccc(Cl)nc2)nc2ccccc21	6	5%	5%	-22	10µM*	-1
CN1/C(=C\C(=S)NC(=O)c2ccccc2Cl)C(C)(C)c2ccccc21	-3	-14%	25µM*	8	-3%	6
O=C(c1cnn2ccccc12)N1CCC(Cc2cccc(CO)c2)C1 (stereo not drawn)	.	.	-3%	.	.	.
CC(=O)c1c(C)[nH]c(C(=O)N2CCN(C(=O)c3ccco3)CC2)c1C	-6	?	-10%	-1	-2%	-211*
CC[C@@H](C)C(NC(=O)OC(C)(C)C)c1cn([C@@H](CCCCNC(=O)OC(C)(C)C)C(=O)N2CCN(C(=O)OC(C)(C)C)CC2)nn1 (stereo partly drawn)	-3	-3%	-7%	-291*	2%	-5
COCCn1c(CN2CCn3nc(C#N)cc3C2)nnc1C1CC(N)C1 (stereo not drawn)	.	.	25%	.	.	.
COc1ccc(C2CC(=O)N(c3ccccc3)C3=C2C(=O)OC3)cc1 (stereo not drawn)	0	.	-35%	.	.	.
COC(=O)[C@@]1(C)[C@H]2C(=O)N(Cc3ccccc3)C(=O)[C@H]2[C@H]2CN=C(SCC(=O)c3ccccc3)N21	3	-8%	-1%	-3	1%	-80*
O=C(CBr)c1ccc(Oc2ccc(C(=O)C[n+]3ccccc3Cl)cc2)cc1	-72*	.	.	.	-26%	.
CN(C)C(=O)CSc1cccc2cccnc12	-8	?	-28%	-1	20µM*	4
COCC(=O)NC[C@H]1O[C@@H](CO)[C@@H](O)[C@H]1N1CCN(c2ccccc2OC)CC1	.	.	61%	.	.	.
COc1ccc(CNC(=O)NCCc2c[nH]c3ccccc23)cc1	0	?	0%	-1	-2%	-4
Cc1ccc(Cn2c(/C=C/c3ccco3)nc3ccccc32)cc1	-4	4%	16µM*	15	28µM*	-29
Cc1ccc(C(=O)NCCNc2nc3cc(C)c(C)cc3cc2C)cc1	-10	4%	-13%	10	.	.
CCc1nnc(NS(=O)(=O)c2ccc(NC(=S)NC(=O)c3ccncc3)cc2)s1	0	2%	?	0	-2%	13
COc1ccc(-c2cc(NC=O)c3ncc(-c4ccc(OC)c(OC)c4)n3c2)cc1OC	6	.	-6%	.	-24%	.
N=C1/C(=C\c2ccc(-c3cccc(Cl)c3)o2)C(=O)N=C2SC=C(c3ccccc3)N12	-6	25%	35µM*	6	0%	3
SMILES	LDHA block	BCR signal inh	12-LOX inh	KCNH2 WT inh	ClpP mod	KCNH2 3.1 block
Cn1cc(S(=O)(=O)N2CCC(C(=O)Nc3cccc(Br)c3)CC2)cc1C(N)=O	-9	.	8%	.	.	.
Cc1cccc(N(Cc2ccccc2)C(=O)c2ccc(F)c(S(=O)(=O)N3CCOCC3)c2)c1	-3	-13%	-11%	21	-1%	-12
CCN(CC)c1ccc(/C=N/NS(=O)(=O)c2ccc(Cl)cc2)cc1	14	.	32µM*	.	.	.
Cc1ccc(CC(=O)N2CCC[C@H]2c2nc(-c3ccccc3Cl)no2)cc1	.	.	15%	.	.	.
Cc1ccc(S(=O)(=O)Nc2ccc(Cl)cc2O)cc1	14	.	28µM*	.	-5%	.
Cc1noc(C)c1-c1nc(NCCN2CCOCC2)c2ccccc2n1	.	.	56µM*	.	.	.
COc1cccc(CCC(=O)N2CCC(N3CC4CC(C3)[C@H]3CCCC(=O)N3C4)CC2)c1 (stereo partly drawn)	.	.	4%	.	.	.
Cc1ccccc1NC(=S)N/N=C1\CC(C)(C)Oc2ccc(O)cc21	-8	?	40µM*	3	?	-28
COc1ccc2c(c1)cc(C(=O)NCc1ccccc1)n2C	-5	.	-11%	.	.	.
CC(C)(C)c1cc(C(=O)O)c(O)c(C(C)(C)C)c1	2	.	?	.	.	.
C=CCOc1c(Br)cc(/C=C2/C(=O)ON=C2C)cc1OC	4	-8%	16µM*	5	.	-19
Cc1cc(C)c2[nH]c(=O)c(C(c3nnnn3C3CCCC3)N3CCOCC3)cc2c1 (stereo not drawn)	.	-3%	.	.	.	.
Nc1cc(N)nc(SCC(=O)N2CCN(S(=O)(=O)c3ccccc3)CC2)n1	-5	9%	7%	-90*	1%	-11
O=C(O)c1ccnc(C2CCCC/C2=N\O)c1 (stereo not drawn)	6	.	?	.	.	.
CCCCCCCc1n[nH]c(=S)n1Cc1ccccc1	0	11%	?	-2	0%	-20
COC(=O)CNC(=O)C1=NOC2CN(C(=O)Nc3cccnc3)CC12 (stereo not drawn)	.	.	2%[6.33 µM]	.	.	.
COc1ccc(-c2cc3c(=O)n(CCNC(=O)c4c(F)cccc4Cl)ccn3n2)cc1	.	.	17%	.	.	.
CN1CCCN(C(=O)CC2CCCC2)c2ccccc21	.	.	9%	.	.	.
CN1CCCCC1=NCCn1cnc2c1c(=O)n(C)c(=O)n2C	4	.	15%	.	.	.
CN1Cc2ccc(Nc3ccccc3)nc2C(C)(C(=O)NCc2cccs2)C1 (stereo not drawn)	.	.	1%[176 µM]	.	.	.
CCCCn1c(/C=C/c2ccco2)nc2ccccc21	3	0%	?	-1	-30%	0
Nc1nnc(SCC(=O)NCCNC(=O)CSc2nnc(N)s2)s1	0	-5%	-9%	2	-5%	-8
